# From ChEMBL document CHEMBL4649986, “Chemical probes and inhibitors of bromodomains outside the BET family” (Medchemcomm, 2016)
# Columns and labels:
# [1] = target: Bromodomain-containing protein 4 (Homo sapiens) (UniProt O60885); details: Compound concentration 10.0 uM, Protein concentration 2.0 uM
# [2] = target: T1, Transcription intermediary factor 1-alpha (Homo sapiens) (UniProt O15164); details: Compound concentration 10.0 uM, Protein concentration 2.0 uM
# T1 sequence (whole entry): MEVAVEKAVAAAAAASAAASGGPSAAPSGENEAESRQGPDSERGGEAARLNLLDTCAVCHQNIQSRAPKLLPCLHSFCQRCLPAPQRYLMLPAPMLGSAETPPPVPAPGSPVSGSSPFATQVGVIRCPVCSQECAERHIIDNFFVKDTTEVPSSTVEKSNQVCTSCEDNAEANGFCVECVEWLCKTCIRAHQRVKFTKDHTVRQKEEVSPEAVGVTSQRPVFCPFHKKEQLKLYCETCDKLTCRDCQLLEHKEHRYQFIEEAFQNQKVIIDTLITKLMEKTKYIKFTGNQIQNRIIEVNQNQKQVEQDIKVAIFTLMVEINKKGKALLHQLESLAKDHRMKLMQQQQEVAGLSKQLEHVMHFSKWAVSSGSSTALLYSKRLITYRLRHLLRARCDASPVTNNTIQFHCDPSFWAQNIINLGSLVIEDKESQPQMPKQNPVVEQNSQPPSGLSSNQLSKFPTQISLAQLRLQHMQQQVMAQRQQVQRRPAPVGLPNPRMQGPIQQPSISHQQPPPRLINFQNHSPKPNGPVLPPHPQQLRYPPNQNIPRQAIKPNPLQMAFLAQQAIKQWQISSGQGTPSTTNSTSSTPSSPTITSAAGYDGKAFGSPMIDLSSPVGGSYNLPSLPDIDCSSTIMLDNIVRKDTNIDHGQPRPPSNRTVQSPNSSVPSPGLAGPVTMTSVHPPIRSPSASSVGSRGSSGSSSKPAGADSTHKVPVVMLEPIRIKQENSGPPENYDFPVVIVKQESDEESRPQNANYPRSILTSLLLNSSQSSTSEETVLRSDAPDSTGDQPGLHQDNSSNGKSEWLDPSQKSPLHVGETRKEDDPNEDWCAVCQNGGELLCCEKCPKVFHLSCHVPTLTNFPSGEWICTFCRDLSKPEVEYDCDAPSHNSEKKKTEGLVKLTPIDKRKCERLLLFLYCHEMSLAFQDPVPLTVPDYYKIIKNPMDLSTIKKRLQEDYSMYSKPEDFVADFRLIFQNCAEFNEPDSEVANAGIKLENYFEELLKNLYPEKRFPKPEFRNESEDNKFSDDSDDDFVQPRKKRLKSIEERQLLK
compound,measurement,setting,value
CCCS(=O)(=O)c1nc(NC2CC2)cc(-c2ccc3c(ccn3C3CC(C)(C)NC(C)(C)C3)c2)n1,ΔTm,[1],0.53 °C
same,ΔTm,[2],0.33 °C
